# Test results taken from paper PMC7862700, “An all-to-all approach to the identification of sequence-specific readers for epigenetic DNA modifications on cytosine”.
# Tests used:
# Assay in all cases: DAPPL (digital affinity profiling via proximity ligation, sequencing); 10 mM Tris-HCl pH 7.5, 50 mM NaCl, 1 mM DTT, 4% glycerol, room temperature, 30 min; GST-TFs on glutathione beads, 16-mer random dsDNA library, 0.1% formaldehyde crosslink after washing; high values mean tight binding
# [1] = target: T1, FLI1 (Homo sapiens, UniProt Q01543 1-452); conditions: protein: recombinant; tags: N-terminal GST; dsDNA, one strand shown
# T1 sequence: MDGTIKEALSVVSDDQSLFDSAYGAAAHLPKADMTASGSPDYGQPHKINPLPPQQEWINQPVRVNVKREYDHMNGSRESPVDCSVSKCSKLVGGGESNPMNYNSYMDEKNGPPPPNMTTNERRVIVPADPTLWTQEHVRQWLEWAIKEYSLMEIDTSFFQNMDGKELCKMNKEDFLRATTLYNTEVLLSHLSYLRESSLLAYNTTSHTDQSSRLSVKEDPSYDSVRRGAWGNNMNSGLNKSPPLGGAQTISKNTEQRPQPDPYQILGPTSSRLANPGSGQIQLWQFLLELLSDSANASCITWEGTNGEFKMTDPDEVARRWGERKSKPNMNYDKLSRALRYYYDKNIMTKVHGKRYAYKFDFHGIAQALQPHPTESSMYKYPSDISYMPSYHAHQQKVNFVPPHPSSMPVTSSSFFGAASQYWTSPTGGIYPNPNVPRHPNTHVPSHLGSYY
# How it was run: (§1)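 Binding signal is each hexamer's read frequency for a factor divided by its frequency in the tag-only sample. The factors were GST-fused human transcription factors from yeast, captured on glutathione beads, DNA-barcoded and pooled with that sample. Pools were incubated with 200 nmole of a random double-stranded 16-mer DNA library in Tris/NaCl/DTT/glycerol buffer at room temperature for 30 min, then washed, crosslinked with 0.1% formaldehyde, proximity-ligated with BsaI/T4 ligase (1 h, 37 °C), PCR-amplified and sequenced on an Illumina NextSeq500.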
# [2] = target: T2, ELK1 (Homo sapiens, UniProt P19419 1-428); conditions: protein: recombinant; tags: N-terminal GST; dsDNA, one strand shown
# T2 sequence: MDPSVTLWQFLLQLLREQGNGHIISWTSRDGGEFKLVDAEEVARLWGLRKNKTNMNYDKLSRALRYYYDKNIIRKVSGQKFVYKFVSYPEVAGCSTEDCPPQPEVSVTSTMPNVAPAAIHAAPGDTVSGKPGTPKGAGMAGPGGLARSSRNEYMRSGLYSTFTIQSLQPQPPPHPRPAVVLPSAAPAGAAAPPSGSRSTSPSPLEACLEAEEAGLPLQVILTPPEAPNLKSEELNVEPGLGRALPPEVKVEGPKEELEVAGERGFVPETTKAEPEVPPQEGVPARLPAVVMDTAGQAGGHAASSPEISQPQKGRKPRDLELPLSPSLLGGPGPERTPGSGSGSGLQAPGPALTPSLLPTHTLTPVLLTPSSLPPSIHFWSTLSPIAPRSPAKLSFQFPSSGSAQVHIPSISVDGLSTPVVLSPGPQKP
# How it was run: as §1
# [3] = target: T3, GABPA (Homo sapiens, UniProt Q06546 1-454); conditions: protein: recombinant; tags: N-terminal GST; dsDNA, one strand shown
# T3 sequence: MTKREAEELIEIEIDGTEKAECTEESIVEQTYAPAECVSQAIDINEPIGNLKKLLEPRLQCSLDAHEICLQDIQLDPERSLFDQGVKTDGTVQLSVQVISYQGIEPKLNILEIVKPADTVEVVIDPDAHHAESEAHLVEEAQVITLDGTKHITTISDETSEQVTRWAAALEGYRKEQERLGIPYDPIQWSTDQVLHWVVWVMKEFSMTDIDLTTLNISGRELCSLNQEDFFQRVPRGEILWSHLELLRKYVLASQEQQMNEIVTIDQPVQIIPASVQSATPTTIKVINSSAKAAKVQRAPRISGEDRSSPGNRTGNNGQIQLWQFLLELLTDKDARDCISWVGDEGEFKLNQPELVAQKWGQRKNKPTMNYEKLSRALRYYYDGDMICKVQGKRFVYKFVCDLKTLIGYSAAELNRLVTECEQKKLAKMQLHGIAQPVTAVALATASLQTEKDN
# How it was run: as §1
# [4] = target: T4, ERG (Homo sapiens, UniProt P11308 1-479); conditions: protein: recombinant; tags: N-terminal GST; dsDNA, one strand shown
# T4 sequence: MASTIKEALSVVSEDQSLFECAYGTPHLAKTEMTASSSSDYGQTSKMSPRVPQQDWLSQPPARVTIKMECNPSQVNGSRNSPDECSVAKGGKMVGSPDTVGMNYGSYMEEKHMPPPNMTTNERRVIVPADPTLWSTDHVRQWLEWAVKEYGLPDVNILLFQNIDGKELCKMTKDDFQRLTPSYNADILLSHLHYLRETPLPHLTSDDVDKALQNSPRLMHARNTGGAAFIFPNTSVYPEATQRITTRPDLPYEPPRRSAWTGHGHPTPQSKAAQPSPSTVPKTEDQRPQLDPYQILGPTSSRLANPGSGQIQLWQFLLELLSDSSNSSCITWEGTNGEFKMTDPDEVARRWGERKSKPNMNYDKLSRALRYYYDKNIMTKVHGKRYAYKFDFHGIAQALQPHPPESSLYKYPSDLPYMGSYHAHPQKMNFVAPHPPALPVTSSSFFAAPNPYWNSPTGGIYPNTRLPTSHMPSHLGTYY
# How it was run: as §1
# [5] = target: ELF1 (Homo sapiens, UniProt P32519 1-619); conditions: protein: recombinant; tags: N-terminal GST; dsDNA, one strand shown
# How it was run: as §1
# [6] = target: T5, EHF (Homo sapiens, UniProt Q9NZC4 1-300); conditions: protein: recombinant; tags: N-terminal GST; dsDNA, one strand shown
# T5 sequence: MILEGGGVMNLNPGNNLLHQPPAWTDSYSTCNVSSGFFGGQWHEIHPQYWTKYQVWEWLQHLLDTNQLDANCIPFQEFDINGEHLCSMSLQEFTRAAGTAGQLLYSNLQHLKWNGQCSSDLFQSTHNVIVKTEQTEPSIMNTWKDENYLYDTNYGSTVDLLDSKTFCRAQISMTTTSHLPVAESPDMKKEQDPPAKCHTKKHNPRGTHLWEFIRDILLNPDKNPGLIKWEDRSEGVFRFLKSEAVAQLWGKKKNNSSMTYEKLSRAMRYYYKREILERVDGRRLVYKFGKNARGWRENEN
# How it was run: as §1
# [7] = target: SPI1 (Homo sapiens, UniProt P17947 1-270); conditions: protein: recombinant; tags: N-terminal GST; dsDNA, one strand shown
# How it was run: as §1
# [8] = target: SPIB (Homo sapiens, UniProt Q01892 1-262); conditions: protein: recombinant; tags: N-terminal GST; dsDNA, one strand shown
# How it was run: as §1
# [9] = target: HSF1 (Homo sapiens, UniProt Q00613 1-529); conditions: protein: recombinant; tags: N-terminal GST; chain copies: 3; dsDNA, one strand shown
# How it was run: as §1
# [10] = target: ELF4 (Homo sapiens, UniProt Q99607 1-663); conditions: protein: recombinant; tags: N-terminal GST; dsDNA, one strand shown
# How it was run: as §1
# Sequence of ELF4 (Q99607 whole entry): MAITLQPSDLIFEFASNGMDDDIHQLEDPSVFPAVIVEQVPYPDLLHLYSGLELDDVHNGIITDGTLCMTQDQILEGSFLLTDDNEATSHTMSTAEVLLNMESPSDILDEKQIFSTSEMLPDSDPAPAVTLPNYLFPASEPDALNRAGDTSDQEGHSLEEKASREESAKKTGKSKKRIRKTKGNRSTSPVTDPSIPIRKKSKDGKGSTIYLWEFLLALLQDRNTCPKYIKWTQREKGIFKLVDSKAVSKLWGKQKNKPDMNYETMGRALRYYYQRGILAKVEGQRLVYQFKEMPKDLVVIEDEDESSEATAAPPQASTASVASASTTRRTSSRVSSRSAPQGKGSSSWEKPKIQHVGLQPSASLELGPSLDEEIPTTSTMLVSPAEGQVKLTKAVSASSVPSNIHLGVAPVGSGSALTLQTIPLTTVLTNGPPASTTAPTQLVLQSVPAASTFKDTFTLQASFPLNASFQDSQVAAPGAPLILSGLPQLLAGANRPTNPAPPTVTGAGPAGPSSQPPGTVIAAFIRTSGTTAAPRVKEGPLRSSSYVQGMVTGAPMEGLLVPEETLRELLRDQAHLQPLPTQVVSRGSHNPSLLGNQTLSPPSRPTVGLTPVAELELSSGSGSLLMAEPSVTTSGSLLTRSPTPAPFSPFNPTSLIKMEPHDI
# Sequence of HSF1 (Q00613 whole entry): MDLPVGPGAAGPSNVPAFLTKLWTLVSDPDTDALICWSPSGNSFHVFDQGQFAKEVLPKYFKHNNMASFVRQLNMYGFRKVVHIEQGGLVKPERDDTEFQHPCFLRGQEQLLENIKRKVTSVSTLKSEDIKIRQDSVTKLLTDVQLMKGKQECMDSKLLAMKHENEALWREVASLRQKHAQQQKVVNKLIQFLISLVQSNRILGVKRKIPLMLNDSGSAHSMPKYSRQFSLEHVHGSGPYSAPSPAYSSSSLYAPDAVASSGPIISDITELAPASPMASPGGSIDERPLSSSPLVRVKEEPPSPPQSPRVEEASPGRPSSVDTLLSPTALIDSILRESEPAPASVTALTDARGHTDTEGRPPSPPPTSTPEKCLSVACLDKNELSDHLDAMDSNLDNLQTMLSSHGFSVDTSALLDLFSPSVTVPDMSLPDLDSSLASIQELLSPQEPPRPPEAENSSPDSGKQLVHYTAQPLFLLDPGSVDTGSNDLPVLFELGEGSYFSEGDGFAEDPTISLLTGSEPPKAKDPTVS
# Sequence of SPIB (Q01892 whole entry): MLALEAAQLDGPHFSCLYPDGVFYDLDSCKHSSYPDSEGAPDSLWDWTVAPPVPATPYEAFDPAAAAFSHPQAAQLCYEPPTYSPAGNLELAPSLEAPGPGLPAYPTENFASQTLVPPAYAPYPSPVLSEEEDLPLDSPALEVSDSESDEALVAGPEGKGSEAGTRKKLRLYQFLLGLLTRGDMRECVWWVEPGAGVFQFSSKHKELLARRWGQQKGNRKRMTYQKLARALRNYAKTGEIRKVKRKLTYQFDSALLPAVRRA
# Sequence of ELF1 (P32519 whole entry): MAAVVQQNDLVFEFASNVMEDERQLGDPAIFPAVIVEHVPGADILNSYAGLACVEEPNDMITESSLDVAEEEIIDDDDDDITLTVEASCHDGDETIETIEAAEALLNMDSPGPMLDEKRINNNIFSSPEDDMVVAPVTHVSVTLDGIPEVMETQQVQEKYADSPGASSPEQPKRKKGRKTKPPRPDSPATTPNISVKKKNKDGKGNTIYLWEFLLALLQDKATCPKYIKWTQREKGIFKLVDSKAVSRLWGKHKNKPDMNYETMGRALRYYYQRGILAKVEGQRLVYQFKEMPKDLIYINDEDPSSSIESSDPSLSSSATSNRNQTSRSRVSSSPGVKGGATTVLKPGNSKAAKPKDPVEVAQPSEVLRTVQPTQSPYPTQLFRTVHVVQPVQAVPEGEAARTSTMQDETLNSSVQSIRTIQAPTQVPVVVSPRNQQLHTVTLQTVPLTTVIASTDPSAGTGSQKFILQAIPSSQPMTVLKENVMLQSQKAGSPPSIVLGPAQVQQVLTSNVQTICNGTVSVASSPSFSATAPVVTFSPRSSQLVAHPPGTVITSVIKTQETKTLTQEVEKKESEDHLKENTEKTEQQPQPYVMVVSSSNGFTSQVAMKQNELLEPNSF
sequence,measurement,setting,value
TCAGCT,binding signal,[1],"1.09 fold enrichment (6-mer frequency, TF over GST control)"
same,binding signal,[2],"1 fold enrichment (6-mer frequency, TF over GST control)"
same,binding signal,[3],"1.04 fold enrichment (6-mer frequency, TF over GST control)"
same,binding signal,[4],"1.06 fold enrichment (6-mer frequency, TF over GST control)"
same,binding signal,[5],"1.12 fold enrichment (6-mer frequency, TF over GST control)"
same,binding signal,[6],"1.11 fold enrichment (6-mer frequency, TF over GST control)"
same,binding signal,[7],"1.04 fold enrichment (6-mer frequency, TF over GST control)"
same,binding signal,[8],"1.09 fold enrichment (6-mer frequency, TF over GST control)"
same,binding signal,[9],"1.07 fold enrichment (6-mer frequency, TF over GST control)"
same,binding signal,[10],"1.03 fold enrichment (6-mer frequency, TF over GST control)"
